{"source": "PubChem BioAssay (EPA / NIEHS)", "note": "A structure can be active in one record and inactive in another. Active and inactive are the calls of the source. How the source made its calls: active means hit-call score of the fitted dose curve at least 0.9, where 1 is the maximum; inactive means score below 0.9.", "data": [{"read-out": "Interleukin-8 (IL8), CXCL8 (gene 3576)", "experiment": "BSK_KF3CT_IL8: BioMAP Diversity Plus: KF3CT Assay for Interleukin-8 (IL8) Biomarker Activity (AID 2284254)", "settings": "primary human keratinocytes with fibroblasts", "procedure": "BSK_KF3CT is a cell-based, multiplexed-readout assay that uses keratinocytes and foreskin fibroblasts, a human skin primary cell co-culture, with measurements taken at 24 hours after chemical dosing in a 96-well plate.BSK_KF3CT_IL8 is an assay component measured in the BSK_KF3CT assay. It measures IL-8 antibody related to regulation of gene expression using ELISA technology.Data from the assay component BSK_KF3CT_IL8 was analyzed at the endpoint, BSK_KF3CT_IL8, in the positive analysis fitting direction relative to DMSO as the negative control and baseline of activity. Using a type of binding reporter, gain or loss-of-signal activity can be used to understand protein changes. To generalize the intended target to other relatable targets, this assay endpoint is annotated to the 'cytokine' intended target family, where the subfamily is 'interleukins'.\nThe levels of cell surface (or secreted, indicated by the prefix \"s\") biomarker endpoints were measured by ELISA. Overt cytotoxicity to cells in confluent adherent cultures (all systems other than the BT system) was assessed by measuring total protein levels using sulforhodamine B (SRB) staining in parallel cultures at the time of biomarker measurements, indicated as SRB endpoints. For proliferation assays for adherent cell types, individual cell types are cultured at sub-confluence and relative cell numbers quantified by SRB staining at time points optimized for each system (48 h: 3C and CASM3C systems; 72 h: BT and HDF3CGF systems; 96 h: SAg system). SRB was performed by staining cells with 0.1% SRB after fixation with 10% TCA and reading wells at 560 nm.Viability and proliferation of PBMC (T cells) was quantified by Alamar Blue reduction for the SAg and BT systems. For PBMC viability (referred to as PBMC Cytotoxicity within the assay endpoint names), cells were plated (75,000/well in a 96-well plate) and then chemical samples added for 1 h before addition of activators, SEB and TSST-1 (20 ng/mL final concentration each). Cells were incubated for 90 h. Then, Alamar Blue (20 uL/well) (Invitrogen, Cat DAL1100) was added for 6 h, and the plates were read with a fluorescence microplate reader at 546/580 nm (excitation/emission). For PBMC proliferation, cells were plated and activated as above but incubated for only 16 h prior to addition of Alamar Blue. Plates were read after 6 h.", "values": [{"smiles": "OCC(F)(OC(F)(F)C(F)(OC(F)(F)C(F)(F)C(F)(F)F)C(F)(F)F)C(F)(F)F", "note": "(stereo not given)", "outcome": "inactive", "AC50": "4.96 µM (active)"}, {"smiles": "CC(C)CCCC(C)(C)O", "outcome": "inactive"}, {"smiles": "C=C(C)C(=O)OCCC(F)(F)C(F)(F)C(F)(F)C(F)(F)C(F)(F)C(F)(F)C(F)(F)C(F)(F)F", "outcome": "inactive"}, {"smiles": "CCn1cc(C(=O)O)c(=O)c2ccc(C)nc21", "outcome": "inactive"}, {"smiles": "O=C(O)C(F)(F)C(F)(F)C(F)(F)C(F)(F)C(F)(F)C(F)(F)C(F)(F)C(F)F", "outcome": "inactive"}, {"smiles": "c1ccc(OCCOc2ccccc2)cc1", "outcome": "inactive"}, {"smiles": "CCCO[Si](OCCC)(OCCC)OCCC", "outcome": "inactive"}, {"smiles": "CC(=O)c1ccc(C)cc1", "outcome": "inactive"}, {"smiles": "O=S(=O)(O)C(F)(F)C(F)(F)OC(F)(F)C(F)(F)F", "outcome": "inactive"}, {"smiles": "CCCCN(CCO)CCO", "outcome": "inactive"}, {"smiles": "CC(C)(CO)CO", "outcome": "inactive"}, {"smiles": "O=C(O)C(F)(F)OC(F)(F)C(F)(F)OC(F)(F)C(F)(F)C(F)(F)C(F)(F)F", "outcome": "inactive", "AC50": "42.7 µM (active)"}, {"smiles": "C=C(F)C(=O)OC(C(F)(F)F)C(F)(F)F", "outcome": "inactive"}]}]}
